The record followed here is PubChem BioAssay (NCI).

Molecules are shown by their SMILES. Compounds without any hit were thinned out: in the full panel of roughly 83,000, 20% have a hit.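 For each line, cells grew in 96-well plates with the test compound present at a single concentration for 48 hours.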 Values without a mark were called inactive. Calls of active or inactive are those of the source. How the source made its calls: active means growth percent below 10; inactive means the rest.

For one assay, the system named is SW-620 colon. Description: NCI-60 one-dose screen, 48 h (100 = growth as untreated, 0 = no growth, -100 = all killed). The conditions noted are these: 10 µM unless noted.
Take `Cc1cc(C)c(C=O)c(C)c1`: the growth was 95%.

In the case of `CS(=O)(=O)Nc1cc(-c2ccc3ncnc(Nc4ccc5[nH]ncc5c4)c3c2)cnc1Cl`, the growth was 90.8%.

Turning to `COc1ccc(CNCCN2C(=O)c3ccc4c5c(ccc(c35)C2=O)C(=O)N(CCNCc2ccc(OC)cc2)C4=O)cc1`, the growth is -88% (active).

As to `O=c1[nH]c2c(s1)CCCC2CN1CCCCC1` (stereo unspecified), the growth was 114%.

As to `CCCc1cc2c(cc1Br)OCO2`, the growth is 112%.

As for `CCN(CCNc1cc(OC)cc2cccnc12)CCc1ccccc1`, the growth was 70.7%.

For the molecule `Cc1c([N+](=O)[O-])cc(C(C)(C)C)cc1[N+](=O)[O-]`, the growth is 98.9%.

`COc1ccccc1/C=C1\Oc2cc(OCCCN3CCCC3)ccc2C1=O`: the growth is 73%.

For the molecule `O=C(O)CNC(=O)CN1C(=O)c2ccccc2C1=O`, the growth was 105%.

`CCN(CC)CCCC(Nc1c2ccc(Cl)cc2nc2ccc(OC)cc12)c1ccc(Cl)cc1` (stereo unspecified): the growth was -75.8% (active).

Take `COc1cc(CNC(=O)CCCCC[P+](c2ccccc2)(c2ccccc2)c2ccccc2)c(OC)c2c1OCO2`: the growth was 70.7%.

For `COc1cccc2cc(-c3cc4ccccc4[nH]3)/c(=N/C(=S)Nc3ccc(C)cc3)oc12`, the growth is 78%.

In the case of `COc1cc2nnn3c4ncccc4c(N=O)c3c2cc1OC`, the growth was 46.3%.

For `COc1cc(NCC(O)CN(CC(C)C)C2CCCC2)c2ncccc2c1` (stereo unspecified), the growth is 70.5%.

Consider `CCCCCCCCN1C(=O)/C(=c2\sc3n(c2=O)C2C(NN=3)N(CC)C(=O)N2CC)c2ccccc21` (stereo unspecified), for which the growth was 86.8%.

For the molecule `O=C(Nc1ccccc1)Oc1ccccc1-c1ccccc1`, the growth was 99.5%.

`CC1(c2ccccc2)NC(=O)N(CC(=O)Nc2cccc(I)c2)C1=O` (stereo unspecified): the growth is 92.2%.

With `COc1cc(NCC(O)CN(CC(C)C)CC(C)C)c2nc(C)ccc2c1` (stereo unspecified), the growth is 92.7%.

Consider `O=C(Nc1ccc(F)cc1)c1c(NC(=O)C(F)(F)F)sc2c1CCCCC2`, for which the growth is 11.6%.

In the case of `O=C(/C=C\c1ccc(OCCCCCC[P+](c2ccccc2)(c2ccccc2)c2ccccc2)cc1)c1ccc2c(c1)OCCO2`, the growth is -41.4% (active).

Regarding `CCC(C)N(CCNc1cc(OC)cc2cccnc12)CCC(C)C` (stereo unspecified), the growth is 58.4%.

In the case of `COC(=O)Nc1ccc(NC(=O)OC)cc1`, the growth was 104%.

Consider `CCCCCCCCCCCCCCCCCCOc1ccccc1N`, for which the growth is 98.7%.

Regarding `CCN1C(=O)N(CC)C2NC(SC)=NC21` (stereo unspecified), the growth is 97.6%.

As for `Cc1ccccc1C(c1ccccc1)c1ccccc1C`, the growth was 97.7%.

Regarding `CCNC(=O)c1[nH]cc(-c2ccc(OC)cc2)c1-c1cc(OC)cc(OC)c1`, the growth is 101%.

`CN(C)Cc1c(-c2ccccc2)[nH]c2ccccc12`: the growth was 99.6%.

For the molecule `O=C(Nc1cccc(Cl)c1)Oc1c(Br)c(Br)c(Br)c(Br)c1Br`, the growth is 102%.

Take `COc1ccc(Cl)cc1NC(=O)c1c(NC(=O)C(F)(F)C(F)(F)F)sc2c1CCCCC2`: the growth is 12.8%.

As to `COc1ccc(-c2c[nH]c(C(=O)O)c2-c2cc(OC)c3c(c2OC)OCO3)cc1`, the growth was 103%.

In the case of `COc1cc(-c2cc(=O)oc3cc(O)ccc23)c(OC)c2c1OCO2`, the growth was 96.6%.

As for `COc1cc(NCCCN(CC(C)C)CC(C)C)c2ncccc2c1`, the growth is 67.4%.

On to `CCN(CC)S(=O)(=O)c1cccc([N+](=O)[O-])c1`, for which the growth was 100%.

Take `Cn1ncc2c(Nc3ccccc3Cl)nc(Cl)nc21`: the growth is 126%.

Turning to `COc1cc(NCCN(CC(C)C)C2CCCC2)c2ncccc2c1`, the growth was 72.2%.

For `CC(=O)OCC(=O)[C@@]1(O)CC[C@H]2[C@@H]3CC(=C(Br)Br)C4=CC(=O)CC[C@]4(C)[C@H]3C(=O)C[C@@]21C`, the growth was 95.3%.

As to `Cc1ccc(-c2c(Br)c(OC(=O)CO[C@@H]3C[C@H](C)CC[C@H]3C(C)C)c(-c3ccc(C)cc3C)c(Br)c2OC(=O)CO[C@H]2C[C@@H](C)CC[C@@H]2C(C)C)c(C)c1`, the growth was 109%.

For the molecule `COc1cc(/C=C/C(=O)c2c(C)oc3nc[nH]c(=O)c23)ccc1O`, the growth was 100%.

For the next assay, the system named is MCF7 breast. The description is as above. As to conditions: 10 µM unless noted.
`Cc1cc(C)c(C=O)c(C)c1`: the growth is 106%.

Turning to `CS(=O)(=O)Nc1cc(-c2ccc3ncnc(Nc4ccc5[nH]ncc5c4)c3c2)cnc1Cl`, the growth was 38.5%.

In the case of `COc1ccc(CNCCN2C(=O)c3ccc4c5c(ccc(c35)C2=O)C(=O)N(CCNCc2ccc(OC)cc2)C4=O)cc1`, the growth was -79.2% (active).

Turning to `O=c1[nH]c2c(s1)CCCC2CN1CCCCC1` (stereo unspecified), the growth was 96.3%.

In the case of `CCCc1cc2c(cc1Br)OCO2`, the growth was 95%.

With `CCN(CCNc1cc(OC)cc2cccnc12)CCc1ccccc1`, the growth is 0.943% (active).

As for `Cc1c([N+](=O)[O-])cc(C(C)(C)C)cc1[N+](=O)[O-]`, the growth was 92.8%.

With `COc1ccccc1/C=C1\Oc2cc(OCCCN3CCCC3)ccc2C1=O`, the growth is 80%.

As for `O=C(O)CNC(=O)CN1C(=O)c2ccccc2C1=O`, the growth is 96.3%.

For `CCN(CC)CCCC(Nc1c2ccc(Cl)cc2nc2ccc(OC)cc12)c1ccc(Cl)cc1` (stereo unspecified), the growth is -73.8% (active).

As to `COc1cc(CNC(=O)CCCCC[P+](c2ccccc2)(c2ccccc2)c2ccccc2)c(OC)c2c1OCO2`, the growth is 67.4%.

With `COc1cccc2cc(-c3cc4ccccc4[nH]3)/c(=N/C(=S)Nc3ccc(C)cc3)oc12`, the growth is 74%.

Turning to `COc1cc2nnn3c4ncccc4c(N=O)c3c2cc1OC`, the growth was 21.4%.

For `COc1cc(NCC(O)CN(CC(C)C)C2CCCC2)c2ncccc2c1` (stereo unspecified), the growth was 24.1%.

Turning to `CCCCCCCCN1C(=O)/C(=c2\sc3n(c2=O)C2C(NN=3)N(CC)C(=O)N2CC)c2ccccc21` (stereo unspecified), the growth is 85.2%.

`O=C(Nc1ccccc1)Oc1ccccc1-c1ccccc1`: the growth was 95.5%.

Regarding `CC1(c2ccccc2)NC(=O)N(CC(=O)Nc2cccc(I)c2)C1=O` (stereo unspecified), the growth was 85.5%.

With `COc1cc(NCC(O)CN(CC(C)C)CC(C)C)c2nc(C)ccc2c1` (stereo unspecified), the growth was -11.4% (active).

As to `O=C(Nc1ccc(F)cc1)c1c(NC(=O)C(F)(F)F)sc2c1CCCCC2`, the growth is 3.61% (active).

As to `O=C(/C=C\c1ccc(OCCCCCC[P+](c2ccccc2)(c2ccccc2)c2ccccc2)cc1)c1ccc2c(c1)OCCO2`, the growth is 5.09% (active).

In the case of `CCC(C)N(CCNc1cc(OC)cc2cccnc12)CCC(C)C` (stereo unspecified), the growth is 25.7%.

Turning to `COC(=O)Nc1ccc(NC(=O)OC)cc1`, the growth was 92.1%.

With `CCCCCCCCCCCCCCCCCCOc1ccccc1N`, the growth was 75.4%.

As for `CCN1C(=O)N(CC)C2NC(SC)=NC21` (stereo unspecified), the growth is 99.3%.

Regarding `Cc1ccccc1C(c1ccccc1)c1ccccc1C`, the growth is 98.8%.

Take `CCNC(=O)c1[nH]cc(-c2ccc(OC)cc2)c1-c1cc(OC)cc(OC)c1`: the growth was 99.5%.

Regarding `CN(C)Cc1c(-c2ccccc2)[nH]c2ccccc12`, the growth was 81.8%.

For `O=C(Nc1cccc(Cl)c1)Oc1c(Br)c(Br)c(Br)c(Br)c1Br`, the growth is 93.9%.

As for `COc1ccc(Cl)cc1NC(=O)c1c(NC(=O)C(F)(F)C(F)(F)F)sc2c1CCCCC2`, the growth was 4.9% (active).

On to `COc1ccc(-c2c[nH]c(C(=O)O)c2-c2cc(OC)c3c(c2OC)OCO3)cc1`, for which the growth was 103%.

Consider `COc1cc(-c2cc(=O)oc3cc(O)ccc23)c(OC)c2c1OCO2`, for which the growth was 102%.

Regarding `COc1cc(NCCCN(CC(C)C)CC(C)C)c2ncccc2c1`, the growth was -43.4% (active).

Take `CCN(CC)S(=O)(=O)c1cccc([N+](=O)[O-])c1`: the growth is 103%.

`Cn1ncc2c(Nc3ccccc3Cl)nc(Cl)nc21`: the growth is 104%.

With `COc1cc(NCCN(CC(C)C)C2CCCC2)c2ncccc2c1`, the growth is 42%.

For the molecule `CC(=O)OCC(=O)[C@@]1(O)CC[C@H]2[C@@H]3CC(=C(Br)Br)C4=CC(=O)CC[C@]4(C)[C@H]3C(=O)C[C@@]21C`, the growth is 84.4%.

Regarding `Cc1ccc(-c2c(Br)c(OC(=O)CO[C@@H]3C[C@H](C)CC[C@H]3C(C)C)c(-c3ccc(C)cc3C)c(Br)c2OC(=O)CO[C@H]2C[C@@H](C)CC[C@@H]2C(C)C)c(C)c1`, the growth was 92.1%.

Regarding `COc1cc(/C=C/C(=O)c2c(C)oc3nc[nH]c(=O)c23)ccc1O`, the growth is 90.2%.
